Here are results for 36 compounds from PubChem BioAssay (NCATS).

Values without a mark were called inactive. Inconclusive results are not listed. A call without a number means that no potency is given here. Activity calls are given as the source filed them. Calls follow the shape of the dose curve; as a rule, active = well fitted curve in the direction sought with a large enough effect; inconclusive = small, poorly fitted or top-dose-only effect, or another doubt; inactive = no such curve, though single readings can be large; an effect the other way counts as inactive or inconclusive.

One experiment can be described thus: qHTS assay for measurement of the activity of small molecule inhibitors on Zika virus induced Caspase-3 activity in human astrocytoma cells (AID 1224859). Particulars: SNB-19 ZIKV-induced caspase-3/7, luminescence, 6 h; series mostly up to 45.7 µM. The procedure, abridged: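 Luminescent caspase-3/7 read-out (30 min reagent, room temperature) in human SNB-19 cells infected 6 h with ZIKV (2 FFU/cell) after 1 h compound pre-incubation; Data were normalised to uninfected and infected wells.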
(In general: In qHTS, concentration-response curves come from the screen itself.)
As to `CNC(=O)CN(CCN(CCN(CC(=O)[O-])CC(=O)NC)CC(=O)[O-])CC(=O)[O-].O.[Gd+3]`, the result was inactive.
For the compound `COCc1c(C(C)C)nc(C(C)C)c(/C=C/[C@@H](O)C[C@@H](O)CC(=O)O)c1-c1ccc(F)cc1`, the call was inactive.
Same read-out and setting: the value for `C[C@]12C=CC(=O)C=C1[C@@H](F)C[C@@H]1[C@@H]2[C@@H](O)C[C@@]2(C)[C@H]1CC[C@]2(O)C(=O)CO` was “inactive”.
Still for that read-out and setting: the value for `CC(=O)[C@H]1CC[C@H]2[C@@H]3C[C@H](C)C4=CC(=O)CC[C@]4(C)[C@H]3[C@@H](O)C[C@]12C` was “inactive”.
As for `COc1ccc(C2C(=O)c3ccccc3C2=O)cc1`, the outcome was inactive.
On the same count and under the same terms, the value for `Cc1ccccc1C(=O)Nc1ccc(C(=O)N2CCCC(N(C)C)c3ccccc32)cc1` (centres undefined) was “inactive”.
Turning to `CCn1cc(C(=O)O)c(=O)c2cnc(N3CCCC3)nc21`, the activity change, negative = inhibition was 4.3% [at 9.06 µM].
As for `CC(=O)N(O)CCCCCNC(=O)CCC(=O)N(O)CCCCCNC(=O)CCC(=O)N(O)CCCCCN`, the compound was called inactive.
The same measure, in the same setting: as for `COc1ccc(OC)c(C(O)CNC(=O)CN)c1` (centres undefined), the entry is “inactive”; as for `CN1CCC[C@@H]1c1cccnc1`, “inactive”; as for `OC[C@H]1O[C@@H](n2cnc3c(=S)nc[nH]c32)[C@H](O)[C@@H]1O`, “inactive”.
For `CC(=O)OCC(=O)[C@@]12OC(C)(C)O[C@@H]1C[C@H]1[C@@H]3C[C@H](F)C4=CC(=O)C=C[C@]4(C)[C@@]3(F)[C@@H](O)C[C@@]12C`, the call was inactive.
On the same count and under the same terms, as for `Cc1cc2c(cc1CC(=O)c1sccc1S(=O)(=O)Nc1onc(C)c1Cl)OCO2`, the entry is “inactive”.
The same measure, in the same setting: as for `CC(C)(C)NC(=O)[C@@H]1CN(Cc2cccnc2)CCN1C[C@@H](O)C[C@@H](Cc1ccccc1)C(=O)N[C@H]1c2ccccc2C[C@H]1O`, the entry is “inactive”.
The same measure, in the same setting: the value for `COC(=O)C1=C(C)NC(C)=C(C(=O)O[C@@H]2CCCN(Cc3ccccc3)C2)[C@@H]1c1cccc([N+](=O)[O-])c1` was “inactive”; that for `Cc1onc(-c2c(Cl)cccc2Cl)c1C(=O)N[C@@H]1C(=O)N2[C@@H]1SC(C)(C)[C@@H]2C(=O)O` was “inactive”; that for `COC(=O)CCc1ccc(OCC(O)CNC(C)C)cc1` (centres undefined) was “inactive”.
In the case of `CNCCC=C1c2ccccc2CCc2ccccc21`, the compound was classed as inactive.
For `CN1CCN(C(c2ccccc2)c2ccccc2)CC1`, the compound was classed as inactive.
With `CC1(C)O[C@@H]2C[C@H]3[C@@H]4C[C@H](F)C5=CC(=O)C=C[C@]5(C)[C@H]4[C@@H](O)C[C@]3(C)[C@]2(C(=O)CO)O1`, the compound was classed as inactive.
Same read-out and setting: the value for `CC(C)n1nc(-c2cc3cc(O)ccc3[nH]2)c2c(N)ncnc21` was “inactive”; that for `CC1=C(C(=O)O)N2C(=O)[C@@H](NC(=O)[C@H](N)c3ccc(O)cc3)[C@H]2SC1` was “inactive”; that for `CCCCCCCCCCCCCCNCCO` was “inactive”.
The same measure, in the same setting: the value for `O=c1[nH]c(=O)n([C@H]2CCCO2)cc1F` was “inactive”.
The same measure, in the same setting: as for `C=C(CC)C(=O)c1ccc(OCC(=O)O)c(Cl)c1Cl`, the entry is “inactive”; as for `CC1(C)OC[C@@H](COC(=O)CCc2ccc(OC[C@@H](O)CNCCNC(=O)N3CCOCC3)cc2)O1`, “inactive”; as for `CC(=O)c1ccc2c(c1)N(CCCN1CCC(CCO)CC1)c1ccccc1S2`, “inactive”.
In the case of `COc1cc(NS(C)(=O)=O)ccc1Nc1c2ccccc2nc2ccccc12`, the outcome was inactive.
Same read-out and setting: as for `CCC(C(=O)OCCN(CC)CC)c1ccccc1` (centres undefined), the entry is “inactive”; as for `Cc1ccc(Nc2c(F)cccc2Cl)c(CC(=O)O)c1`, “inactive”.
Still for that read-out and setting: the value for `Nc1ccc(C(=O)Nc2ccccc2N)cc1` was “inactive”; that for `COc1c(C)c2c(c(O)c1C/C=C(\C)CCC(=O)O)C(=O)OC2` was “inactive”.
On the same count and under the same terms, as for `Cc1nc2n(c(=O)c1CCN1CCC(c3noc4cc(F)ccc34)CC1)CCC[C@H]2O`, the entry is “inactive”; as for `NC[C@H]1O[C@H](O[C@H]2[C@H](O)[C@@H](O[C@H]3O[C@H](CO)[C@@H](O)[C@H](N)[C@H]3O)[C@H](N)C[C@@H]2N)[C@H](N)[C@@H](O)[C@@H]1O`, “inactive”.

The nature of a further experiment: P-glycoprotein substrates identified in KB-8-5-11 adenocarcinoma cell line, qHTS therapeutic library screen (AID 1346987). Also: nearly all actives have a fitted effect of over 65% in size. Also: potency is read from the fitted curve at half-maximal effect. The settings on record: KB-8-5-11 (P-gp overexpressing) viability, CellTiter-Glo, 72 h; series mostly up to 44.5 µM. An outline of the steps:
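KB-8-5-11, a colchicine-selected P-gp-overexpressing KB-3-1 subline, was grown without colchicine for the assay. Cells were seeded at 500 cells/well, dosed in concentration-response and incubated 72 h at 37 degree C, 5% CO2. Viability was read by CellTiter-Glo luminescence.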
On to `CNC(=O)CN(CCN(CCN(CC(=O)[O-])CC(=O)NC)CC(=O)[O-])CC(=O)[O-].O.[Gd+3]`, for which the Potency entry was “inactive”.
Same read-out and setting: as for `COCc1c(C(C)C)nc(C(C)C)c(/C=C/[C@@H](O)C[C@@H](O)CC(=O)O)c1-c1ccc(F)cc1`, the figure is 0.731 µM (active).
With `C[C@]12C=CC(=O)C=C1[C@@H](F)C[C@@H]1[C@@H]2[C@@H](O)C[C@@]2(C)[C@H]1CC[C@]2(O)C(=O)CO`, the Potency entry was “inactive”.
Same read-out and setting: the value for `CC(=O)[C@H]1CC[C@H]2[C@@H]3C[C@H](C)C4=CC(=O)CC[C@]4(C)[C@H]3[C@@H](O)C[C@]12C` was 6.99 µM (active); that for `COc1ccc(C2C(=O)c3ccccc3C2=O)cc1` was “inactive”.
The same measure, in the same setting: as for `Cc1ccccc1C(=O)Nc1ccc(C(=O)N2CCCC(N(C)C)c3ccccc32)cc1` (centres undefined), the figure is 5.8 µM (active); as for `CCn1cc(C(=O)O)c(=O)c2cnc(N3CCCC3)nc21`, “inactive”; as for `CC(=O)N(O)CCCCCNC(=O)CCC(=O)N(O)CCCCCNC(=O)CCC(=O)N(O)CCCCCN`, “inactive”.
Regarding `CN1CCC[C@@H]1c1cccnc1`, the Potency result was “inactive”.
For the compound `OC[C@H]1O[C@@H](n2cnc3c(=S)nc[nH]c32)[C@H](O)[C@@H]1O`, the Potency was 1.84 µM (active).
On the same count and under the same terms, as for `CCCCCCCCCCOCC(O)CN` (centres undefined), the entry is “inactive”; as for `Cc1cc2c(cc1CC(=O)c1sccc1S(=O)(=O)Nc1onc(C)c1Cl)OCO2`, “inactive”.
On the same count and under the same terms, as for `CC(C)(C)NC(=O)[C@@H]1CN(Cc2cccnc2)CCN1C[C@@H](O)C[C@@H](Cc1ccccc1)C(=O)N[C@H]1c2ccccc2C[C@H]1O`, the entry is “inactive”.
The same measure, in the same setting: the value for `COC(=O)C1=C(C)NC(C)=C(C(=O)O[C@@H]2CCCN(Cc3ccccc3)C2)[C@@H]1c1cccc([N+](=O)[O-])c1` was 20.6 µM (active); that for `Cc1onc(-c2c(Cl)cccc2Cl)c1C(=O)N[C@@H]1C(=O)N2[C@@H]1SC(C)(C)[C@@H]2C(=O)O` was “inactive”.
As for `CCCCOc1cc(C(=O)NCCN(CC)CC)c2ccccc2n1`, the Potency entry was “inactive”.
Still for that read-out and setting: the value for `COC(=O)CCc1ccc(OCC(O)CNC(C)C)cc1` (centres undefined) was “inactive”; that for `CNCCC=C1c2ccccc2CCc2ccccc21` was 20.6 µM (active).
Still for that read-out and setting: the value for `CN1CCN(C(c2ccccc2)c2ccccc2)CC1` was “inactive”; that for `CC1(C)O[C@@H]2C[C@H]3[C@@H]4C[C@H](F)C5=CC(=O)C=C[C@]5(C)[C@H]4[C@@H](O)C[C@]3(C)[C@]2(C(=O)CO)O1` was “inactive”.
As to `CC(C)n1nc(-c2cc3cc(O)ccc3[nH]2)c2c(N)ncnc21`, the Potency is 0.366 µM (active).
Same read-out and setting: as for `O=c1[nH]c(=O)n([C@H]2CCCO2)cc1F`, the entry is “inactive”; as for `C=C(CC)C(=O)c1ccc(OCC(=O)O)c(Cl)c1Cl`, “inactive”; as for `CC1(C)OC[C@@H](COC(=O)CCc2ccc(OC[C@@H](O)CNCCNC(=O)N3CCOCC3)cc2)O1`, “inactive”.
For the compound `CC(=O)c1ccc2c(c1)N(CCCN1CCC(CCO)CC1)c1ccccc1S2`, the Potency entry is “inactive”.
Same read-out and setting: as for `CCC(C(=O)OCCN(CC)CC)c1ccccc1` (centres undefined), the entry is “inactive”; as for `Cc1ccc(Nc2c(F)cccc2Cl)c(CC(=O)O)c1`, “inactive”.
As to `Nc1ccc(C(=O)Nc2ccccc2N)cc1`, the Potency is 16.4 µM (active).
The same measure, in the same setting: the value for `Cc1nc2n(c(=O)c1CCN1CCC(c3noc4cc(F)ccc34)CC1)CCC[C@H]2O` was “inactive”.
Turning to `NC[C@H]1O[C@H](O[C@H]2[C@H](O)[C@@H](O[C@H]3O[C@H](CO)[C@@H](O)[C@H](N)[C@H]3O)[C@H](N)C[C@@H]2N)[C@H](N)[C@@H](O)[C@@H]1O`, the Potency entry was “inactive”.
